Source: PubChem BioAssay
pPAFAH FP inh = pPAFAH (human) enzyme inhibition | inhibition, % at 3.39 µM | 1.5% of 330,000 active | AID 463082 | recombinant pPAFAH, FP-rhodamine probe fluorescence polarization | Q13093;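 active = inhibition above the mean inhibition across the screen plus 3 SD, cut at about 25% in these data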;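 also: inhibitors block binding of the rhodamine activity-based probe so polarization drops; 0% = enzyme with DMSO and 100% = wells lacking pPAFAH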
Target sequence (Q13093 whole entry, looked up): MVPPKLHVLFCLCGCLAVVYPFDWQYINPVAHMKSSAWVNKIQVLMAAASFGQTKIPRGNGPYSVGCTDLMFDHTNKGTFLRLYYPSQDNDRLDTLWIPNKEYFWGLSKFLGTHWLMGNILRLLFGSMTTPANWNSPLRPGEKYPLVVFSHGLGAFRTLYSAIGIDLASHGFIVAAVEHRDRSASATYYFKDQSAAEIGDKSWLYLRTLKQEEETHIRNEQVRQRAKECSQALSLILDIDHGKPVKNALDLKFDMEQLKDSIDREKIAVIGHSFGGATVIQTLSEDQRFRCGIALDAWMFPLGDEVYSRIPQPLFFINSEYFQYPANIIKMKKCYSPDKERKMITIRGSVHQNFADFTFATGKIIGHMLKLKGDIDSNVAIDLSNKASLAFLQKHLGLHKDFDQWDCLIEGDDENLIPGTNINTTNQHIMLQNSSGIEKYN
PAFAH2 inh = PAFAH2 (human) inhibition; Q99487; AID 492956; 0.99% of 340,000 active; recombinant PAFAH2, FP-rhodamine activity probe, fluorescence polarization; inhibition, % at 3.39 µM;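 active = inhibition above the mean over all tested compounds plus 3 SD, cut at about 30% in these data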;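 also: inhibitors block probe labeling of enzyme so polarization drops; 0% = enzyme with DMSO and 100% = wells lacking PAFAH2 protein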
PAFAH1B3 inh = blocks human PAF acetylhydrolase 1B catalytic subunit 3; 0.28% of 340,000 active; recombinant PAFAH1B3, FP-rhodamine probe, fluorescence polarization; inhibition, % at 3.39 µM;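 active = inhibition above the screen-wide average of all tested compounds plus 3 SD, cut at about 25% in these data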;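 also: 0% = enzyme with DMSO only and 100% = wells lacking PAFAH1B3 protein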
ZTA DNA inh = blocks Epstein-Barr virus ZTA, an EBNA-1 counter-screen. P03206. ZTA-DNA binding, fluorescence polarization. inhibition, % at 11 µM. 0.15% of 320,000 active. AID 2234; in the data active = inhibition above about 33%
PAFAH1B2 FP inh = inhibitors of human PAFAH1B2; P68402; recombinant PAFAH1B2, FP-rhodamine activity probe, fluorescence polarization; inhibition, % at 3.39 µM; 1.2% of 340,000 active; AID 492953;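 active = inhibition above the mean of all tested compounds plus 3 SD, cut at about 24% in these data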;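 also: 0% = enzyme with DMSO and 100% = wells lacking PAFAH1B2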
Target sequence (P68402 whole entry, looked up): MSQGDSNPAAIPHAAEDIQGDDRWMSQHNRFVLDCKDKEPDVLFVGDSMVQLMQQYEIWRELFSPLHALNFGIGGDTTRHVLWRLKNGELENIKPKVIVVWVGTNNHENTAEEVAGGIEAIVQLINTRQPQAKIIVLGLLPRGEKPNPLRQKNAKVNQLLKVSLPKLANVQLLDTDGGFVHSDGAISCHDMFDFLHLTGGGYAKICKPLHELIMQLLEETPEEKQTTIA
EBNA-1 inhibitor = blocks EBNA-1 binding to DNA. EBNA-1 DNA binding, fluorescence polarization. AID 1950. 0.34% of 300,000 active. inhibition, % at 14.8 µM; in the data active = inhibition above about 28%
pPAFAH confirm = pPAFAH (human) inhibition, confirmed; shares compounds with pPAFAH FP inh; recombinant pPAFAH, FP-Rh probe fluorescence polarization; inhibition, % at 3.39 µM; 72% of 2,300 active;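 active = mean inhibition of the triplicate above the hit cutoff set for the earlier primary screen, cut at about 25% in these data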;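 also: 0% = enzyme with DMSO and 100% = wells lacking pPAFAH enzyme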
* = called active by the depositor; . = not tested or not shown. Only some compounds are listed: those with a hit (about 2.9% of all), similar ones and a draw of the others.

SMILES	pPAFAH FP inh	PAFAH2 inh	PAFAH1B3 inh	ZTA DNA inh	PAFAH1B2 FP inh	EBNA-1 inhibitor	pPAFAH confirm
O=C(O)CCCN1C(=O)/C(=C/C=C/c2ccco2)SC1=S	61.3*	31.9*	11.8	87.7*	5.6	45.5*	18.1
O=C(O)c1cc(Cl)c2c(c1)[C@@H]1C=CC[C@@H]1[C@H](c1ccc(S(=O)(=O)N3CCOCC3)cc1)N2	45.9*	40.8*	4.2	11.4	1.8	7.3	19.6
CCOC(=O)NC1(Nc2ccc(C)cc2)Oc2ccccc2O1	45.6*	3.6	11.1	3.9	6.8	-4.5	4.8
Nc1ccc(C(=O)OCCc2ccccc2)cc1	8.9	18.2	1.3	-7.8	7.4	4.4	.
N#C/C(=C\c1ccc2c(c1)OCO2)C(N)=S	1.9	.	.	-0.2	.	-3.6	.
COc1ccc(C)cc1Nc1n[n+](-c2ccccc2)c(-c2c(Cl)cccc2Cl)s1	53.5*	.	.	-13.6	.	-7.7	53.1*
CC1=C(C(=O)OCCCBr)C(c2ccc3c(c2)OCO3)NC(=O)N1 (centres undefined)	42.8*	3.6	-0.6	-25.3	-4.7	-5.5	5.6
CC(C)CC(NC(=O)c1ccc(C#CC(C)(C)O)s1)C(=O)O (centres undefined)	1.4	-5.2	-0.3	2.4	3.5	5.2	.
Cc1ccc(C(C)C)c(OCc2ccc(C(=O)N/N=C/c3ccc(O)c(O)c3)cc2)c1	61.2*	14.0	34.0*	2.5	-1.0	-8.0	84.1*
O=CNc1ccc2c(c1)Cc1cccc(NC=O)c1-2	.	0.2	5.4	.	1.1	.	.
CC(=O)Nc1nc(C)c(-c2csc(Nc3cccc(C(C)=O)c3)n2)s1	37.5*	10.5	11.2	-9.0	10.2	-3.2	36.7*
COc1cc(/C=C(\C#N)C(=O)c2ccc(O)c(O)c2)cc(I)c1O	79.2*	66.6*	-10.5	-8.6	85.7*	5.6	71.1*
Cc1cc(C(=O)CSc2nc(N)cc(=O)[nH]2)c(C)n1CCc1ccc(F)cc1	61.3*	-8.7	-11.8	-3.3	-3.6	-2.1	61.5*
O=C(COC(=O)c1cc(S(=O)(=O)N2CCOCC2)ccc1F)NCc1ccco1	8.6	-5.9	-1.4	-9.8	1.8	8.0	.
Cc1ccc(Oc2coc3cc(OC(=O)c4cccs4)ccc3c2=O)cc1	4.1	-7.7	-3.1	11.9	6.6	10.3	.
Oc1ccc(Nc2nc(-c3ccc4ccccc4c3)cs2)cc1	0.0	-4.3	19.1	-2.5	6.2	-1.8	.
CC1=NN(c2ccccc2)C(=O)/C1=C/c1c(O)n(-c2ccc(F)cc2)[nH]c1=O	53.5*	47.6*	44.5*	-6.1	47.1*	9.8	52.8*
COc1cccc(OCC(=O)Nc2c3c(nn2-c2ccc(F)cc2)CS(=O)(=O)C3)c1	6.8	-2.9	5.3	-5.1	-1.9	6.5	.
O=C(Nc1ccc2nc(-c3ccco3)c(-c3ccco3)nc2c1)N1CCN(c2ccccn2)CC1	37.0*	17.4	19.7	-3.2	9.7	-0.6	28.1*
NC(=O)c1ccsc1NC(=O)COC(=O)c1ccc([N+](=O)[O-])o1	4.9	-1.1	5.7	2.5	-1.2	.	.
Cc1ccc(CNC(=O)COC(=O)c2ccc(S(=O)(=O)N(C)C)cc2)cc1	5.7	9.5	-2.1	-17.1	0.5	-5.1	.
Cc1ccc2nc(/C(C#N)=C/c3ccc(O)c(O)c3)[nH]c2c1	65.4*	27.2	46.6*	-6.2	23.5	6.2	78.9*
C[C@H](CO)N1C[C@H](C)[C@@H](CN(C)S(C)(=O)=O)Oc2ccc(NC(=O)Nc3ccc(C(F)(F)F)cc3)cc2C1=O	44.1*	-14.2	0.9	.	0.8	.	45.0*
Fc1ccc(-[n+]2nc(Nc3ccccc3)sc2-c2c(Cl)cccc2Cl)cc1	50.6*	9.0	5.3	-12.4	1.0	-6.9	21.5
COc1cc(NC(c2ccccc2)c2ccccc2)cc(OC)c1OC	44.1*	1.0	-4.9	-14.0	-4.6	-0.4	42.8*
SMILES	pPAFAH FP inh	PAFAH2 inh	PAFAH1B3 inh	ZTA DNA inh	PAFAH1B2 FP inh	EBNA-1 inhibitor	pPAFAH confirm
CCOc1ccc(NS(=O)(=O)c2ccc(C(=O)NCC3(N(C)C)CCCCC3)cc2)cc1	52.1*	-0.5	3.0	-14.3	3.8	-13.5	44.6*
COc1ccc(C)cc1CN(C)c1ccc(S(=O)(=O)N2CCN(C)CC2)cn1	.	9.8	2.7	.	9.0	.	.
O=C(Cn1c(=O)n(Cc2ccco2)c(=O)c2c3c(sc21)CCCCC3)Nc1ccccc1	3.5	-2.9	-3.0	10.0	-0.1	-8.4	.
Cc1cc(C)c(S(=O)(=O)N(C)CC(=O)NCCCn2ccnc2)c(C)c1	9.8	-2.0	0.7	-0.4	-2.4	-1.4	.
O=C(CN(Cc1ccccc1Cl)C(=O)c1csnn1)NCc1ccc2c(c1)OCO2	3.0	3.3	4.4	-18.6	5.9	9.3	.
OC1(c2ccc(Cl)cc2)CCN(Cc2cn[nH]c2-c2ccc(F)cc2)CC1	58.0*	10.2	-0.8	5.8	3.5	-3.5	0.2
CC(OC(=O)CCCN=C1NS(=O)(=O)c2ccccc21)C(=O)N(C)c1ccccc1 (centres undefined)	68.0*	0.9	5.5	2.7	-0.7	3.0	0.2
O=C(C[n+]1ccc(C(=O)NCc2ccccc2)cc1)c1ccc(Cl)cc1	3.2	9.6	6.2	-13.1	2.3	-2.6	.
COc1cc(C(=O)OCC(=O)Nc2cc(C)on2)cc(OC)c1OC	-2.5	1.4	3.3	6.0	2.8	-3.9	.
Cc1onc(C(=O)N2C(C)CCCC2C)c1[N+](=O)[O-] (centres undefined)	6.1	-2.9	1.8	7.0	1.9	-1.6	.
Cc1cc(SCC(=O)c2ccc(O)c(O)c2)n2nc(C)c(-c3ccccc3)c2n1	71.8*	17.0	13.2	12.6	-0.9	-1.1	88.4*
N#CC1=C(N)Oc2n[nH]c(-c3cccs3)c2C1c1ccsc1 (centres undefined)	37.8*	9.6	7.5	10.4	9.8	5.8	5.8
O=C(NC1CCCCCC1)c1c(O)c2ccccc2[nH]c1=O	1.7	2.4	-5.3	6.4	2.3	-4.8	.
S=C(Nc1ccc(N2CCOCC2)cc1)Nc1ccc2nc(-c3ccco3)c(-c3ccco3)nc2c1	42.9*	7.2	14.3	-17.1	3.2	-7.9	17.7
COc1cc(C(C)=O)ccc1OCC(=O)OCCCOC(=O)COc1ccc(C(C)=O)cc1OC	4.7	7.4	-5.9	-18.9	-3.0	-8.5	.
O=C(NCCc1ccccc1)c1ccc2c(=O)[nH]c3c(C(=O)NCC4CCCO4)sc(=S)n3c2c1 (centres undefined)	70.7*	21.7	30.2*	-3.6	49.6*	-3.8	83.9*
Cc1cccc(N=C2NC(=O)/C(=C/C=C/c3ccco3)S2)c1C	70.7*	47.7*	9.2	14.5	8.9	1.3	66.3*
N=C1C(c2ccccc2)=C(O)CN1c1cccc(S(=O)(=O)N2CCOCC2)c1	43.6*	-1.9	7.1	-15.9	-1.0	-1.2	2.0
CCC(=O)NCC(c1cccs1)N1CCOCC1 (centres undefined)	3.8	1.4	1.5	6.0	-2.9	8.0	.
O=C(CSc1nnnn1-c1ccc(Cl)cc1)NC1CCS(=O)(=O)C1 (centres undefined)	-1.2	8.0	14.1	.	8.5	.	.
Clc1cccc(-c2ccc(C3Nc4cccc5cccc(c45)N3)o2)c1	38.5*	-9.2	31.1*	.	25.1*	.	38.0*
O=C(O)Cc1ccc(N=Nc2c(O)c(C(=O)O)cc3ccccc23)cc1	66.8*	24.1	7.7	-16.5	3.7	0.2	33.6*
